{"source": "the supplement of paper PMC9950053", "note": "Structures can show the parent of a compound that is named as a salt."}
{"test_system": "Danio rerio larvae (5 dpf)", "assay": "1-h baseline activity (% time moving, periods 1-6) minus DMSO control (percentage points); higher = more locomotor activity than DMSO larvae", "conditions": "10 µM; exposure time: 3 h pre-incubation + 3 h imaging", "description": "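Wild-type 5 dpf zebrafish larvae (n=48 per drug, 96-well plates, 28.5 °C) were exposed to Tocris FDA-approved library compounds at 10 µM (0.1% DMSO) for 3 h before and 3 h during imaging. Images were taken every 6 s during visual (moving coloured lines) and acoustic stimuli, and larvae were tracked with the DeepLabCut-based Z-LaP Tracker. Each behavioural measure is the treated-group mean minus the DMSO vehicle control mean (n=844), in percentage points. This mapping covers compounds with 4-character plate codes.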"}
{"smiles": "O=c1[nH]c2ccccc2n1C1CCN(CCCC(c2ccc(F)cc2)c2ccc(F)cc2)CC1", "note": "[Pimozide]", "1-h baseline activity": -18.2}
{"smiles": "C=CCN1C[C@H](C(=O)N(CCCN(C)C)C(=O)NCC)C[C@@H]2c3cccc4[nH]cc(c34)C[C@H]21", "note": "[Cabergoline]", "1-h baseline activity": -9.92}
{"smiles": "CN1C[C@H](C(=O)N[C@]2(C)O[C@@]3(O)[C@@H]4CCCN4C(=O)[C@H](Cc4ccccc4)N3C2=O)C[C@@H]2c3cccc4[nH]cc(c34)C[C@H]21", "note": "[Dihydroergotamine mesylate]", "1-h baseline activity": 1.07}
{"smiles": "Cc1cccc([C@H](C)c2c[nH]cn2)c1C", "note": "[Dexmedetomidine hydrochloride]", "1-h baseline activity": -27.3}
{"smiles": "C=C1C[C@@H]2[C@H](CC[C@]3(C)C(=O)CC[C@@H]23)[C@@]2(C)C=CC(=O)C=C12", "note": "[Exemestane]", "1-h baseline activity": -19.5}
{"smiles": "N[C@@H]1C[C@H]1c1ccccc1", "note": "[Tranylcypromine hydrochloride]", "1-h baseline activity": -14.7}
{"smiles": "CC(O)(CS(=O)(=O)c1ccc(F)cc1)C(=O)Nc1ccc(C#N)c(C(F)(F)F)c1", "note": "(stereo unspecified) [Bicalutamide]", "1-h baseline activity": 3}
{"smiles": "CC[C@@H](C(N)=O)N1CCCC1=O", "note": "[Levetiracetam]", "1-h baseline activity": 5.78}
{"smiles": "CCN(C)C(=O)Oc1cccc([C@H](C)N(C)C)c1", "note": "[Rivastigmine tartrate]", "1-h baseline activity": 7.3}
{"smiles": "COc1cc2c(cc1OC)C1CC(=O)C(CC(C)C)CN1CC2", "note": "(stereo unspecified) [Tetrabenazine]", "1-h baseline activity": -0.785}
{"smiles": "CC(C)C[C@H]1C(=O)N2CCC[C@H]2[C@]2(O)O[C@](NC(=O)[C@@H]3C=C4c5cccc6[nH]c(Br)c(c56)C[C@H]4N(C)C3)(C(C)C)C(=O)N12", "note": "[Bromocriptine mesylate]", "1-h baseline activity": 16.1}
